Results as given in PubChem BioAssay AID2289 (National Center for Advancing Translational Sciences (NCATS), 2010).
Screen size: about 340,000 compounds; about 3,300 (0.97%) were called active. Roughly 9% stayed inconclusive and do not appear here. The call rests on the fitted dose curve; in most records, active means well fitted inhibition curve with a large enough effect; inconclusive means small, poorly fitted or top-dose-only effect, or effect the other way; inactive means flat fitted curve, though single readings scatter. The list shows a part of the results.

assay: qHTS Assay for Modulators of miRNAs and/or Inhibitors of miR-21; conditions: HeLa miR-21-FLuc reporter, luciferase luminescence, 48 h; actives lower the signal; further: nearly all actives have a fitted effect of over 55% in size
Method in brief: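 HeLa miR-21-FLuc reporter line, endogenous miR-21; 2000 cells/well in DMEM/10% FBS; compound titration up to ~40uM final, 48 h, 37 degree Celsius; luciferase detection reagent, 15 min lysis, CCD luminescence.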
Potency means the concentration at half of the fitted maximal effect.

Potency, active:
Cc1cc(C(=O)Nc2ccccc2)oc(=O)c1 6.56 µM, COc1ccc(NC(=O)Nc2ccccc2F)cc1Cl 2.07 µM, COc1cccc(C(=O)/C=C/Nc2ccc(S(=O)(=O)Nc3cnc4ccccc4n3)cc2)c1 7.36 µM, CC(C)Sc1ncnc2c1cnn2-c1ccccc1 2.61 µM, C=CCn1c(SCC(=O)Nc2ccc(-c3nc4ccc(C)cc4s3)cc2)nnc1-c1ccncc1 8.26 µM, O=C(COc1ccccc1[N+](=O)[O-])Nc1ccc(Br)cc1 3.29 µM, O=C(O)CCc1ccc(S(=O)(=O)Nc2ccccc2C(=O)NCCc2ccccc2)cc1 6.56 µM, O=C(NCC1CCCO1)c1cc(-c2ccccc2F)no1 (stereo not given) 14.7 µM, COc1ccc(-c2c(C)c3ccc(O)cc3oc2=O)cc1 9.27 µM, O=C(Nc1nc2ccccc2s1)Nc1ccc(F)cc1F 0.736 µM, CC(C)Nc1oc(-c2cccc3ccccc23)nc1C#N 13.1 µM, Cc1ccc(COc2ccc3c(c2)OCO3)cc1 3.69 µM, CCOc1ccc2nc(C(=O)N3CCCC(C)C3)sc2c1 (stereo not given) 3.29 µM, COc1nc(-c2ccccc2)nnc1-c1ccccc1 1.17 µM, O=C(c1ccco1)N1CCc2ccccc21 5.85 µM, CC/C(=N\NC(=O)c1c[nH]c2ccccc12)c1cccs1 2.93 µM, NS(=O)(=O)c1cccc(NC(=O)CCSc2ccccc2Cl)c1 10.4 µM, COc1cccc(C(=O)/C=C/Nc2ccc(S(=O)(=O)Nc3onc(C)c3C)cc2)c1 13.1 µM, COc1cc(/C=C/c2ccc(O)cc2)cc(OC)c1 2.93 µM, CCOC(=O)N/N=C\C=C\c1ccc2c(c1)OCO2 7.36 µM, CCn1cnc2cc(NCc3ccc(Cl)cc3)ccc21 3.69 µM, COc1ccccc1N=c1oc2cc(O)ccc2cc1C(=O)NCC1CCCO1 (stereo not given) 9.27 µM, CCOc1ccc2cc(C#N)c(SCC(=O)N3CCOCC3)nc2c1 1.17 µM, Cc1ccccc1-c1nc2cc(NC(=O)C3CC3)ccc2o1 0.414 µM, CC12COC3(C(=O)Nc4ccc5ccccc5c4)CC1CCC32C (stereo not given) 7.36 µM, CC(C)Nc1cc(C(C)(C)C)nc2c(-c3ccccc3)cnn12 6.56 µM, COc1ccc(C(=O)Nc2nnc(SCC(=O)Nc3ccc(NC(C)=O)cc3)s2)c(OC)c1 0.0656 µM, C=CCn1c(C)csc1=Nc1ccc(C(C)=O)cc1 10.4 µM, CC12CN3CCN(CC(C3)/C1=N\NC(=O)c1ccccc1N)C2 10.4 µM, c1ccc(CSc2nnc(-c3ccco3)o2)cc1 13.1 µM, Cc1cc(CC(C)C)n(-c2nc3ccccc3c(=O)n2OCC(=O)N(C)C)n1 18.5 µM, O=C(Nc1cccnc1)c1cc(-c2cc(Cl)ccc2O)n[nH]1 2.33 µM, Cc1cccc(C)c1NC(=O)c1c[nH]c2ccccc12 3.69 µM, COCCNC(=O)c1ccc2c(Cl)c3c(nc2c1)CCC3 5.85 µM, COc1ccc(C(=O)C(OC(=O)c2ccccc2Cl)c2ccccc2)cc1 (stereo not given) 14.7 µM, O=C(NNC(=S)Nc1ccccc1)c1ccc(O)cc1 7.36 µM, CCOC(=O)c1cc2c(nc1N)CC(C)(CC)OC2 (stereo not given) 7.36 µM, Cc1ccsc1C(=O)OCC(=O)NCCC1=CCCCC1 18.5 µM, CCC(=O)N1CCC(c2ccc(OC)cc2)=N1 13.1 µM, COc1ccc(-n2cnc3cc(NCc4ccco4)ccc32)cc1 14.7 µM, CCC(C)(C)c1ccc2c(c1)C(=O)c1ccccc1C2=O 1.65 µM, O=C(/C=C/c1cccs1)c1ccc(NC(=O)c2ccccc2F)cc1 13.1 µM, CCCCN1CCc2c([nH]c3ccc(C)cc23)C1=O 0.826 µM, COc1ccc(CNc2nc3ccccc3n2C)c(O)c1 1.17 µM, Cc1ccc(C(=O)NCCc2c[nH]c3ccccc23)s1 5.21 µM, COc1ccccc1C(=O)N/N=C/c1cnc2ccccc2n1 11.7 µM, Cc1ccsc1C(=O)NCCc1c[nH]c2ccccc12 14.7 µM, Cc1ccccc1NC(=O)c1ccc2c(c1)N(C)CCS2 3.69 µM, Cc1cc(C(=O)COC(=O)c2cc(Cl)ccc2N)c(C)n1Cc1ccco1 2.93 µM, CCc1nonc1NC(=O)c1oc2cc(C)c(C)cc2c1C 5.85 µM, COc1cccc(NCCC(=O)c2cccc([N+](=O)[O-])c2)c1 13.1 µM, COc1cc(SC)ccc1C(=O)NCCOc1ccc(F)cc1 7.36 µM, Cc1nc2ccccc2nc1N/N=C/c1ccc(O)cc1 18.5 µM, Clc1cc2nc(-c3cccnc3Cl)[nH]c2cc1Cl 1.04 µM, COc1cccc(-c2ccc3c(N)c(C(=O)Nc4cc(F)ccc4F)sc3n2)c1 11.7 µM, c1csc(-c2nc3ccccc3s2)c1 5.85 µM, CCC(=O)NC(=S)Nc1ccc(-c2nc3ccc(C)cc3s2)cc1 8.26 µM, CCOc1ccccc1CNC(=O)c1cccc(NC(=O)c2nsc3ccccc23)c1 3.29 µM, CC(C)CN1CCc2nc(Nc3ccc(F)cc3F)ncc2C1 7.36 µM, Nc1cc(N)nc(SCCOc2ccccc2F)n1 14.7 µM, Cc1cc2cc3c(N)[nH]nc3nc2cc1C 14.7 µM, CC/C(=N/NC(=O)c1ccccc1)c1ccc(OCCN2CCOCC2)cc1 2.93 µM, COc1c(O)cc2oc(-c3ccc(O)c(O)c3)cc(=O)c2c1O 5.21 µM, N/C(CS(=O)(=O)c1ccccn1)=N\OC(=O)c1ccccc1Cl 4.65 µM, COc1ccc(-c2nnc3c4ccccc4c(C)nn23)cc1 8.26 µM, COc1ccccc1C(=O)Nc1nc2cc3c(cc2s1)OCO3 0.736 µM, COc1ccc(C(=O)NC(=S)NC2CCCCC2)cc1 7.36 µM, COc1ccccc1-c1nn2c(-c3ccco3)nnc2s1 4.65 µM, CCc1c(C)sc(NC(=O)c2ccco2)c1C#N 11.7 µM, COc1ccccc1Oc1ncnc2c1cnn2-c1ccccc1 5.85 µM
